In PubChem BioAssay AID449762 (Southern Research Specialized Biocontainment Screening …, 2010):
In all, about 330,000 compounds went through this assay and about 1,900 (0.58%) were called active. Roughly 4% stayed inconclusive and do not appear here. The list is a sample of the results. Measured potencies and affinities stand elsewhere. A number with no mark means an inactive call. Cut-off read from the data, not from the text of the source: inconclusive = inhibition above about 70% without an active follow-up result; inactive = below that.

Assay: M. tuberculosis growth inhibition, HTS (AID 449762);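 note: bacterial growth assessed after seven days of incubation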
Details: M. tuberculosis H37Rv growth inhibition, 7H9 media; at 25 µM; stronger effect = higher value

Row | SMILES | inhibition [%]
1 | O=C(OCc1nc2ccccc2s1)c1ccco1 | 53.7
2 | CSCc1ccc(C(=O)OCc2nc3ccccc3s2)o1 | 65.8
3 | CC(=O)C1=C(O)C(=O)N(c2ccc(Br)cc2)C1c1cccc([N+](=O)[O-])c1 (stereo unspecified) | -1.11
4 | O=C(CS(=O)CC(=O)Nc1cnc2ccccc2c1)Nc1ccc(Cl)cc1 (stereo unspecified) | 47
5 | CCOc1ccc(NC(=S)NC23CC4CC(CC(C4)C2)C3)cc1 | -20.5
6 | CSc1nsc(SC)c1C(=O)OCC(F)(F)F | -1.41
7 | CCN(CC)C(=O)CN1CCC(c2nc3cc(C)c(C)cc3[nH]2)CC1 | -1.85
8 | CCN1CCN(CC2COc3ccccc3O2)CC1 (stereo unspecified) | -2.32
9 | CCC(C)N1C(=O)CCC1C(=O)NCCc1ccc(Cl)cc1 (stereo unspecified) | 5.11
10 | CCCCOc1ccc(CC2CCC(=O)NC2=O)cc1 (stereo unspecified) | 12.4
11 | CCOc1ccc(C(C)(C)C)cc1S(=O)(=O)n1nc(C)cc1C | -3.62
12 | O=C(/C=C/c1ccccc1)Oc1ccc(C(=S)N2CCOCC2)cc1 | 13.4
13 | COc1cc(C(=S)N2CCOCC2)ccc1OC(=O)/C=C/c1ccco1 | 5.25
14 | CN(C(=O)c1cccc(NC(=O)c2ccccc2)c1)C1CCCCC1 | -5.84
15 | CN(C)S(=O)(=O)c1ccc(Nc2ccc(-c3ccc4c(c3)OCCO4)nn2)cc1 | 2.53
16 | CCOc1ccc(-c2nn3c(-c4ccc(F)cc4)nnc3s2)cc1 | 0.65
17 | COc1ccc(-c2nn3c(-c4ccccc4)nnc3s2)cc1 | 36.9
18 | COc1ccccc1OCC(=O)N/N=C1/C=C(C)CC1 | 8.93
19 | COc1cc(NC(=O)c2ccc(CNc3c(N4CCOCC4)c(=O)c3=O)cc2)cc(OC)c1 | -10.6
20 | COc1ccc(CNC(=O)C2CCC(CNc3c(N4CCOCC4)c(=O)c3=O)CC2)cc1 (stereo unspecified) | -8.95
21 | O=C(c1ccc(CNc2c(N3CCCC3)c(=O)c2=O)cc1)N1CCN(C2CCCCC2)CC1 | 38.8
22 | Cc1ccc(CNC(=O)c2ccc(CNc3c(N4CCCC4)c(=O)c3=O)cc2)cc1 | -5.18
23 | CC(C)C[C@H]1CNC(=O)C(=O)N1C[C@H](C)NC(=O)Cc1ccccc1 | -3.35

Row | SMILES | inhibition [%]
24 | N#Cc1cccc(C(=O)N(CCc2ccccc2)Cc2cccs2)c1 | 2.88
25 | Cc1cc(NC(=O)CN(C)CC(=O)Nc2ccc(F)c(F)c2F)no1 | -14.5
26 | N#Cc1c(-c2ccc(Br)cc2)nc2n(c1=O)CCCS2 | -5.36
27 | O=c1nc2n(c3ccc(Br)cc13)CCS2 | 14
28 | CC(C)n1nnnc1-c1ccc(Cl)cc1 | -5.7
29 | Cc1ccc(C23OCCN2CCn2nc4ccccc4c23)cc1 (stereo unspecified) | -9.54
30 | N#Cc1ccc(C23OCCN2CCn2c3c3ccccc3[n+]2[O-])cc1 (stereo unspecified) | 21.6
31 | O=C(Nc1sc2c(c1C(=O)NC1CC1)CCCCCC2)c1ccco1 | -5.06
32 | c1cncc(C2CC(c3cccs3)n3ncnc3N2)c1 (stereo unspecified) | -8.25
33 | Cc1ccc2nc(/C(C#N)=C/c3ccccc3C(=O)O)[nH]c2c1 | -0.89
34 | Cc1ccc2nc(/C(C#N)=C/c3ccc(O)c(O)c3)[nH]c2c1 | 0.8
35 | CCc1ccccc1NC(=O)CNC(=O)c1n[nH]c(=O)c2ccccc12 | -6.75
36 | C=C[C@@H]1c2cc(C)ccc2N(S(=O)(=O)c2ccc(C)cc2)[C@H](c2ccccc2)C1(C#N)C#N | -12.5
37 | COc1cc(C)ccc1OCCOc1c(C)cccc1Cl | 62.7
38 | COc1cc(C)ccc1OCCOc1c(Cl)cc(Cl)cc1Cl | -4.9
39 | CC(C)Oc1ccc(C(=O)NC(Cc2c[nH]c3ccccc23)C(=O)NN)cc1 (stereo unspecified) | 3.03
40 | Cc1cc(Br)ccc1NC(=O)CN1CCN(c2ccccn2)CC1 | -1.24
41 | CC(C)NC(=O)c1cnc(N2CCN(c3ccccn3)CC2)c2ccccc12 | -4.73
42 | COc1ccc(Br)cc1C(=O)Nc1ccc(Cc2ccncc2)cc1 | -1.26
43 | COc1ccccc1C(=O)Nc1ccc(Cc2ccncc2)cc1 | -0.58
44 | O=C(NCCc1ccc(Cl)cc1)C1CCCN(c2ncnc3c2nc2n3CCCCC2)C1 (stereo unspecified) | 29.1
45 | CC1CCCN(C(=O)c2ccc(-c3ccccc3Cl)o2)C1 (stereo unspecified) | 27.8
46 | NC(=O)C1CCN(C(=O)c2ccc(-c3ccccc3Cl)o2)CC1 | -1.57

Row | SMILES | inhibition [%]
47 | COCc1cc(C)nc(SCC[N+](C)(C)CC(=O)Nc2cccc(C)c2)c1C#N | 10.4
48 | CNc1nc2c(-c3ccc(Cl)cc3)nnn2c2ccccc12 | 8.01
49 | NNc1nc2c(-c3ccc(Cl)cc3)nnn2c2ccccc12 | -3.53
50 | CCC(C)CCN1C(Nc2ccccc2)=NC[C@@H]1CC(C)C (stereo partly specified) | -0.75
51 | CN1C(C(=O)N2CCC3(CC2)OCCO3)=CC(c2ccc(F)cc2)=NS1(=O)=O | 1.76
52 | Cc1nonc1OCCNc1ccc([N+](=O)[O-])c2cccnc12 | 2.82
53 | Cc1nonc1OCCNCCNc1ccccc1[N+](=O)[O-] | 5.53
54 | C#CCOCCOCCOCCNc1nc(N2CCN(C(=O)[C@H](CCC(=O)O)n3cc(C(N)Cc4ccc(O)cc4)nn3)CC2)nc(N2CCN(C(=O)[C@H](Cc3cc4ccccc4[nH]3)n3cc(C(N)CC(C)C)nn3)CC2)n1 (stereo partly specified) | -1.44
55 | C#CCOCCOCCOCCNc1nc(N2CCN(C(=O)C(CCC(=O)O)n3cc(C(N)CC(C)C)nn3)CC2)nc(N2CCN(C(=O)C(Cc3cc4ccccc4[nH]3)n3cc(C(N)Cc4ccc(O)cc4)nn3)CC2)n1 (stereo unspecified) | 2.57
56 | CCCNC(=O)OCc1cccnc1Sc1ccc(C)cc1 | 3.87
57 | CC(C)(C)OC(=O)N1CCC[C@H]1c1nnc(SCc2c(F)cccc2Cl)o1 | 5.9
58 | Cc1noc(C)c1COC(=O)c1ccc(-c2nc3ccccc3s2)s1 | -0.34
59 | CCCNC(=O)c1ccc(-c2nc3ccccc3s2)s1 | 11
60 | CCCN(CC(=O)Nc1cc(Cl)ccc1Cl)C(=O)c1ccccn1 | -9.27
61 | O=C(NC1CCC(=O)N(CCSc2ccccc2)CC1)OCc1ccccc1 (stereo unspecified) | 1.1
62 | Cc1ccc(SCCN2CCC(NC(=O)OCc3ccccc3)CCC2=O)cc1 (stereo unspecified) | -5.79
63 | COc1cc(C(C(=O)NCC2CCCO2)N(C(=O)Cn2nnc3ccccc32)c2ccc(C(C)=O)cc2)ccc1O (stereo unspecified) | -7.43
64 | CCCCNC(=O)C1CC(c2ccccc2[N+](=O)[O-])=NO1 (stereo unspecified) | 0.43
65 | CCOC(=O)c1ccc(CSc2nnc(N)s2)cc1 | 3.29
66 | CCOC(=O)CSc1nc(C2CC2)cc(-c2ccc(Cl)cc2)c1C#N | -4.91
67 | Clc1ccc(-c2nnc(Sc3nc4ccccc4o3)c3ccccc23)cc1 | -4.13
68 | Cc1ccc(-c2nnc(Sc3nc4ccccc4o3)c3ccccc23)cc1 | -10.4
69 | CCc1nc2cccnc2n1-c1ccc(CC(=O)O)cc1 | -1.43

Row | SMILES | inhibition [%]
70 | Fc1ccc(N2CCN(C(=S)NCc3ccco3)CC2)cc1 | 1.09
71 | CC1CCCN(C(=S)SCC(=O)c2cc(Br)cc(Br)c2O)C1 (stereo unspecified) | 1.93
72 | O=C(CSC(=S)N1CCCC1)c1ccccc1 | -7.15
73 | Cc1cc(NC(=O)CSc2n[nH]c(CC(C)C)n2)no1 | -10.9
74 | Cc1ncc(CN2CCC(n3nccc3NC(=O)c3ccccc3)CC2)s1 | -15.1
75 | CCn1cc2nc(SCC(=O)Nc3ccc(F)cc3F)n(Cc3ccccc3)c(=O)c2n1 | -4.3
76 | CN(C)CCCN(C(=O)c1cc2cc([N+](=O)[O-])ccc2s1)c1nc2cc3c(cc2s1)OCCO3 | -1.83
77 | CN(C)CCCN(C(=O)c1ccc(Br)s1)c1nc2cc3c(cc2s1)OCCO3 | 9.92
78 | COc1ccc(C(C[N+](=O)[O-])c2c(-c3ccccc3)cc3ccccn23)cc1 (stereo unspecified) | -3.56
79 | COc1ccc(C(C[N+](=O)[O-])c2c(-c3ccccc3)cc3ccccn23)cc1OC (stereo unspecified) | -0.65
80 | Cc1cccc(Cn2c(SCC(=O)Nc3ccccc3)nc3c2c(=O)[nH]c(=O)n3C)c1 | -13.5
81 | CCCC(c1nnnn1CC1CCCO1)N1CCN(c2cc(Cl)ccc2C)CC1 (stereo unspecified) | 1.1
82 | CCCCCCCc1nc2nc(C)c(Br)c(=O)n2[nH]1 | 8.34
83 | CCCn1c(SCC(=O)Nc2ccc3c(c2)OCCO3)nnc1-c1ccco1 | -7.16
84 | O=C(C[C@@H]1C/C=C\C[C@H](NC(=O)OCC2c3ccccc3-c3ccccc32)C(=O)OC[C@@H]2CCCN2C1=O)N[C@@H](CO)Cc1ccccc1 | 1.79
85 | O=C(C[C@H]1C/C=C\C[C@H](NC(=O)OCC2c3ccccc3-c3ccccc32)C(=O)OC[C@@H]2CCCN2C1=O)N[C@H](CO)Cc1ccccc1 | -0.02
86 | Cc1occc1-c1nnc(SCC(=O)N(C)c2ccccc2)n1C | -1.83
87 | CC(=O)c1ccc(OCC(O)COc2ccc(C(C)=O)cc2)cc1 | 6.86
88 | CC(C)(c1ccccc1)c1ccc(OCC(O)CN2CCCC2)cc1 (stereo unspecified) | 1.65
89 | O=C(O)c1ccc(NC(=O)c2cccc(S(=O)(=O)Nc3ccc(C(=O)O)cc3)c2)cc1 | -1.83
90 | COc1ccccc1N1CCN(CC(=O)Nc2ccccc2C(=O)NCCc2ccccc2)CC1 | 33.8
91 | O=C(CN1CCN(c2ccc(O)cc2)CC1)Nc1ccccc1C(=O)NCCc1ccccc1 | -9.61
